Results: PubChem BioAssay (Tox21)
Records with an inconclusive call do not appear. Activity calls are given as the source filed them. Unless noted, calls come from the whole dose curve; as a rule, active = well fitted curve in the direction sought with a large enough effect in the repeat runs; inconclusive = weak or mixed curves; inactive = no such curve, though single readings can be large; an effect the other way counts as inactive or inconclusive.

How the values were obtained:
[1] = qHTS assay to identify small molecule antagonists of the peroxisome proliferator-activated receptor delta (PPARd) signaling pathway - cell viability counter screen (AID 743213); conditions: PPARd-bla HEK293H viability, CellTiter-Glo luminescence, 17 h; series mostly up to 62 µM; note: nearly all actives have a fitted effect of over 50% in size; note: potency is the fitted concentration of half-maximal effect
Outline: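 HEK293H cells with the PPARd UAS-bla reporter, co-treated 17 h at 37 C with compounds and L165041 (300 nM final), were lysed with CellTiter-Glo. Luminescence indicated viable cell content.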

[2] = biological target: Bile acid receptor (Homo sapiens) (UniProt Q96RI1); assay: qHTS assay to identify small molecule antagonists of the farnesoid-X-receptor (FXR) signaling pathway (AID 743217; active = well fitted inhibition curve with a large enough effect in the signal ratio in the repeat runs, not every such curve was filed as active; the % refers to the signal ratio; note: potency is the fitted concentration of half-maximal effect); conditions: HEK293T FXR-UAS-bla, beta-lactamase ratio, CDCA-stimulated, 16 h; series mostly up to 62.6 µM
Bile acid receptor (Homo sapiens), sequence (Q96RI1 whole entry, looked up): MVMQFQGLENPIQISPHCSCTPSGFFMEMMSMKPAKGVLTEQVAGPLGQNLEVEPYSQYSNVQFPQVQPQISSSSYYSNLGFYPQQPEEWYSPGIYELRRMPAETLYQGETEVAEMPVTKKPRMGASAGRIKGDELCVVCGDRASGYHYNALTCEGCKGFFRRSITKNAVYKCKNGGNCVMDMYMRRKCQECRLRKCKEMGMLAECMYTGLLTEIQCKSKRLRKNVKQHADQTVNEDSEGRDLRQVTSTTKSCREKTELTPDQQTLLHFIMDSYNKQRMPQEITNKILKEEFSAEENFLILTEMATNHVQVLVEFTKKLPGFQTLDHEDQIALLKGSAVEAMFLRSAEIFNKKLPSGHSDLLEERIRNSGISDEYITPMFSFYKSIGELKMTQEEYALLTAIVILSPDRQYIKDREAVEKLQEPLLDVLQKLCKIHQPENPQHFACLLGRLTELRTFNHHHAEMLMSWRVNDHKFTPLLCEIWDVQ
Outline: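 Test compounds are pin-transferred onto FXR-bla HEK 293T cells, then chenodeoxycholic acid is added at 50 uM final. After 16 h at 37 °C, LiveBLAzer B/G substrate is applied for 2 h at room temperature and fluorescence read.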

[3] = qHTS assay to identify small molecule agonists of the farnesoid-X-receptor (FXR) signaling pathway - cell viability counter screen (AID 743218); conditions: FXR-bla HEK293T viability, CellTiter-Glo luminescence, 16 h; series mostly up to 62.6 µM; note: nearly all actives have a fitted effect of over 45% in size; note: potency is the fitted concentration of half-maximal effect
Outline: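 Quantitative HTS counter screen measuring ATP-based viability via CellTiter-Glo luminescence in HEK 293T cells carrying a UAS-driven beta-lactamase reporter, after 16 h compound exposure at 37 C.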

[4] = biological target: Bile acid receptor (Homo sapiens) (UniProt Q96RI1); assay: qHTS assay to identify small molecule agonists of the farnesoid-X-receptor (FXR) signaling pathway (AID 743220; active = well fitted activation curve with a large enough effect in the signal ratio in the repeat runs, not every such curve was filed as active; the % refers to the signal ratio); conditions: HEK293T FXR-UAS-bla, beta-lactamase FRET ratio, 16 h; series mostly up to 62.6 µM
Outline: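 FXR-UAS-bla HEK 293T cells carrying a UAS-driven beta-lactamase reporter were plated for 5 h at 37C/5% CO2, then exposed to DMSO-dissolved Tox21 10K compounds for 16 h at 37C. A LiveBLAzer B/G FRET substrate was loaded for 2 h at room temperature before fluorescence reading.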

[5] = qHTS assay to identify small molecule antagonists of the farnesoid-X-receptor (FXR) signaling pathway - cell viability counter screen (AID 743221; active = well fitted cell-killing curve with a large enough effect in the repeat runs, not every such curve was filed as active; note: nearly all actives have a fitted effect of over 50% in size; note: potency is the fitted concentration of half-maximal effect); conditions: FXR-bla HEK293T viability, CellTiter-Glo luminescence, 16 h; series mostly up to 62.6 µM
Outline: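 Here viability was scored by luminescence after CellTiter-Glo addition to wells already read for beta-lactamase. Prior treatment: compound plus CDCA (50 uM final), 16 h, 37 C, HEK 293T FXR-bla cells.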

[6] = biological target: Vitamin D3 receptor (Homo sapiens) (UniProt P11473); assay: qHTS assay to identify small molecule antagonists of the vitamin D receptor (VDR) signaling pathway (AID 743223; active = well fitted inhibition curve with a large enough effect in the signal ratio in the repeat runs, not every such curve was filed as active; the % refers to the signal ratio; note: potency is the fitted concentration of half-maximal effect); conditions: VDR-UAS-bla HEK293T, beta-lactamase FRET ratio, 16 h; series mostly up to 61 µM
Vitamin D3 receptor (Homo sapiens), sequence (P11473 whole entry, looked up): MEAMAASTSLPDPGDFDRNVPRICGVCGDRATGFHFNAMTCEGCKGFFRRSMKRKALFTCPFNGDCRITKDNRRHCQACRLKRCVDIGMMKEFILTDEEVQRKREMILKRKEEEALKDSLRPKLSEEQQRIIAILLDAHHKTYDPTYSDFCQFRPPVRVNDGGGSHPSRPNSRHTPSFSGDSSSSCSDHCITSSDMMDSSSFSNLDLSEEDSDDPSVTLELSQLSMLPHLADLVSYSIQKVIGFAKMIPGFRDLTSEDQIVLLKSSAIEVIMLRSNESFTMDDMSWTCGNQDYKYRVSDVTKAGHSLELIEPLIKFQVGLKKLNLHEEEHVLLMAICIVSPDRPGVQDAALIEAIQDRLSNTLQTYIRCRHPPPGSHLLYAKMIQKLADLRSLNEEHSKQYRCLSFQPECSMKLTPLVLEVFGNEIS
Outline: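 Inhibition of agonist-driven VDR signalling is scored in VDR-bla cells: 3 nM final 1alpha,25-dihydroxyvitamin D3 plus compound, 16 h at 37C, then beta-lactamase detection by FRET substrate fluorescence after 2 h.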

[7] = qHTS assay to identify small molecule antagonists of the vitamin D receptor (VDR) signaling pathway - cell viability counter screen (AID 743225); conditions: VDR-bla HEK293T viability, CellTiter-Glo luminescence, 16 h; series mostly up to 61 µM; note: nearly all actives have a fitted effect of over 50% in size; note: potency is the fitted concentration of half-maximal effect
Outline: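 Compounds were pinned onto VDR-bla HEK 293T cells together with 1-alpha,25-dihydroxyvitamin D3 at 3 nM final. After 16 h at 37C and 5% CO2 plus the reporter readout, cell viability was measured by CellTiter-Glo luminescence (30 min, room temperature).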

[8] = qHTS assay to identify small molecule agonists of the endoplasmic reticulum stress response signaling pathway (AID 1159516; active = well fitted activation curve with a large enough effect in the signal ratio in the repeat runs, not every such curve was filed as active; the % refers to the signal ratio; note: potency is the fitted concentration of half-maximal effect); conditions: ESRE-bla HeLa, ER stress beta-lactamase reporter, 5 h; series mostly up to 61 µM
Outline: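 Fluorescence at 460 and 530 nm (405 nm excitation) reports beta-lactamase from an ER stress response element in HeLa cells treated 5 hr at 37 C.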

[9] = qHTS assay to identify small molecule agonists of the endoplasmic reticulum stress response signaling pathway - cell viability counter screen (AID 1159517; calls by dose curve; note: nearly all actives have a fitted effect of over 50% in size); conditions: ESRE-bla HeLa viability, CellTiter-Glo luminescence, 5 h; series mostly up to 61 µM
Outline: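 Cytotoxicity of test compounds toward ESRE-bla HeLa cells was assessed after 5 hr exposure. The luminescent CellTiter-Glo signal was measured 30 min after reagent addition.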

[10] = qHTS assay to identify small molecule antagonists of the retinoid-related orphan receptor gamma (ROR-gamma) signaling pathway - cell viability counter screen (AID 1159520); conditions: Tet-on RORgamma CHO cells viability, ATP luminescence, 16 h; series mostly up to 92.4 µM; note: nearly all actives have a fitted effect of over 50% in size; note: potency is the fitted concentration of half-maximal effect
Outline: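 Tet-on ROR gamma CHO cells (1,000/well) were plated 4 hr, given compounds in DMSO for 2 hr at 37 C, then induced with 1 uM final doxycycline for 16 hr. Viability was read as ATP by CellTiter-Glo luminescence after 30 min.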

[11] = biological target: Nuclear receptor ROR-gamma (Homo sapiens) (UniProt P51449); assay: qHTS assay to identify small molecule antagonists of the retinoid-related orphan receptor gamma (ROR-gamma) signaling pathway (AID 1159521; note: nearly all actives have a fitted effect of over 50% in size; note: potency is the fitted concentration of half-maximal effect); conditions: Tet-on RORgamma CHO cells, RORE-luciferase, 16 h; series mostly up to 92.4 µM
Outline: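 Test compounds were applied to Tet-on RORγ CHO cells 2 h ahead of doxycycline hyclate (1 uM final). Luciferase reporter activity was quantified by luminescence after 16 h at 37 C and 5% CO2.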

[12] = qHTS assay to identify small molecule agonists of the AP-1 signaling pathway - cell viability counter screen (AID 1159525; calls by dose curve; note: nearly all actives have a fitted effect of over 55% in size); conditions: ME-180 AP-1-bla cells viability, ATP luminescence, 5 h; series mostly up to 76.8 µM
Outline: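 Each titration point was normalised to DMSO and tetra n-octyl ammonium bromide controls. The read was Cell Titer Glo luminescence after 30 min at RT, following 5 h compound exposure of ME-180 AP-1-bla cells at 37 °C.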

[13] = qHTS assay to identify small molecule agonists of the RXR signaling pathway - cell viability counter screen (AID 1159529); conditions: RXR-alpha-bla HEK293T viability, CellTiter-Glo, 16 h; series mostly up to 76.8 µM; note: nearly all actives have a fitted effect of over 50% in size; note: potency is the fitted concentration of half-maximal effect
Outline: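 Compounds dissolved in DMSO were pinned onto HEK 293T cells carrying a beta-lactamase reporter under RXR-alpha control and incubated 16 hr. Cytotoxicity was then quantified by CellTiter-Glo luminescence.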

[14] = qHTS assay to identify small molecule antagonists of the retinoid acid receptor (RAR) signaling pathway - cell viability counter screen (AID 1159551); conditions: C3RL4 cells viability, ATP luminescence (CellTiter-Glo), 6 h; series mostly up to 92.4 µM; note: nearly all actives have a fitted effect of over 35% in size
Outline: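 In this counter screen, the RARE-luciferase line C3RL4 was exposed for 6 h at 37 C and 5% CO2 to compounds with retinol at 1 uM final. Cellular ATP, read by luminescence, served as the viability measure.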

[15] = biological target: Vitamin D3 receptor (Homo sapiens) (UniProt P11473); assay: qHTS assay to identify small molecule agonists of the vitamin D receptor (VDR) signaling pathway (AID 743222; calls by dose curve); conditions: HEK293T VDR-UAS-bla, beta-lactamase FRET ratio, 16 h; series mostly up to 63.5 µM
Outline: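 Tox21 cell reporter format: VDR-bla line, 16 h compound exposure in 5% CO2 at 37C, then fluorescence intensity after 2 h with LiveBLAzer B/G FRET substrate.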

[16] = qHTS assay to identify small molecule agonists of the vitamin D receptor (VDR) signaling pathway - cell viability counter screen (AID 743224); conditions: VDR-bla HEK293T viability, CellTiter-Glo luminescence, 16 h; series mostly up to 62.6 µM; note: nearly all actives have a fitted effect of over 50% in size; note: potency is the fitted concentration of half-maximal effect
Outline: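 CellTiter-Glo viability readout on VDR-bla cells, measured after 16 h of compound treatment at 37C in the same wells.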

[17] = biological target: Peroxisome proliferator-activated receptor delta (Homo sapiens) (UniProt Q03181); assay: qHTS assay to identify small molecule agonists of the peroxisome proliferator-activated receptor delta (PPARd) signaling pathway (AID 743212; calls by dose curve;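 note: HEK293H cells with PPARd UAS beta-lactamase reporter GeneBLAzer system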); conditions: HEK293H PPARd-UAS-bla, beta-lactamase FRET ratio, 17 h; series mostly up to 62.6 µM
Peroxisome proliferator-activated receptor delta (Homo sapiens), sequence (Q03181 whole entry, looked up): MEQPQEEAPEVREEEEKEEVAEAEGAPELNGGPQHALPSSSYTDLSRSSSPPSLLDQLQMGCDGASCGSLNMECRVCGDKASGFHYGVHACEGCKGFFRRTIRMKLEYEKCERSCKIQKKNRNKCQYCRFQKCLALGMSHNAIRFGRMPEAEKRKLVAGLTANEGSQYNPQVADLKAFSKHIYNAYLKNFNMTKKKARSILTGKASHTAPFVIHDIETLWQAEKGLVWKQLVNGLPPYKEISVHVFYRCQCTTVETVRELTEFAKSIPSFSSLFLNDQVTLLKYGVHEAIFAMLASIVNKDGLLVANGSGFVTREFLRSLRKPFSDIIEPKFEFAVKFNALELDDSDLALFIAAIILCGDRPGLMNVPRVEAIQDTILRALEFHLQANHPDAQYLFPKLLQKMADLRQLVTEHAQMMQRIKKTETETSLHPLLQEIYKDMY
Outline: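 Beta-lactamase reporter read by fluorescence (LiveBLAzer B/G FRET, 2 h, room temperature). Test agents, in DMSO, incubated at 37 C with PPARd-bla HEK293H cells.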

[18] = biological target: Peroxisome proliferator-activated receptor delta (Homo sapiens) (UniProt Q03181); assay: qHTS assay to identify small molecule antagonists of the peroxisome proliferator-activated receptor delta (PPARd) signaling pathway (AID 743215; active = well fitted inhibition curve with a large enough effect in the signal ratio in the repeat runs, not every such curve was filed as active; the % refers to the signal ratio;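 note: cells stimulated with agonist L165041 at 300 nM final during compound exposure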; note: potency is the fitted concentration of half-maximal effect); conditions: HEK293H PPARd-UAS-bla, beta-lactamase FRET ratio, antagonist, 17 h; series mostly up to 62 µM
Outline: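 Here, a reporter line (HEK293H, beta-lactamase under a UAS) measures PPARd signaling. Compounds are tested against agonist L165041 at 300 nM final concentration over 17 h at 37 C, with fluorescence read after substrate.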

[19] = biological target: Retinoic acid receptor RXR-alpha (Homo sapiens) (UniProt P19793); assay: qHTS assay to identify small molecule agonists of the RXR signaling pathway (AID 1159527; calls by dose curve; note: nearly all actives have a fitted effect of over 35% in size); conditions: HEK293T RXRa-UAS-bla, beta-lactamase ratio, 16 h; series mostly up to 76.8 µM
Retinoic acid receptor RXR-alpha (Homo sapiens), sequence (P19793 whole entry, looked up): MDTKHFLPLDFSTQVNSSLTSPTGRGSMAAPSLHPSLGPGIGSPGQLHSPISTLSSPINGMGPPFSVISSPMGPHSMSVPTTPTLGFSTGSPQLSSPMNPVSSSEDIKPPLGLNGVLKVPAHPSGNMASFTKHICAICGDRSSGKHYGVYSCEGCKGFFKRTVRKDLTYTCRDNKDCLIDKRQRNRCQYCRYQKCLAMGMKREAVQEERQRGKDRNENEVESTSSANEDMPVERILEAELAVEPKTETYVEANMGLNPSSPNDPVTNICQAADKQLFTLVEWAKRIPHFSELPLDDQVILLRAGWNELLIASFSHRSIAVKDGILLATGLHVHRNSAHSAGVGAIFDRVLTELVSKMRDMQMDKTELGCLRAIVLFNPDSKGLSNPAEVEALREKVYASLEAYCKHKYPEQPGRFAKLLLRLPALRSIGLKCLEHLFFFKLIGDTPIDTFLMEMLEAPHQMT
Outline: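 Using 9-cis retinoic acid as the reference agonist, chemicals were tested in HEK 293T cells […] for 16 hr; substrate loading lasted 2 hr at room temperature.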

[20] = qHTS assay to identify small molecule agonists of the AP-1 signaling pathway (AID 1159526; calls by dose curve); conditions: ME-180 (cervical carcinoma) AP-1-bla reporter, beta-lactamase FRET ratio, 5 h; series mostly up to 76.8 µM

Measured: Potency

O=C(O)Cc1ccc(OCCNC[C@H](O)c2ccccc2)cc1
inactive: [1] | [2] | [3] | [4] | [5] | [6] | [7] | [8] | [9] | [10] | [11] | [12] | [13] | [14]

CCN(CC)CCSC(=O)C(c1ccccc1)c1ccccc1
inactive: [5] | [15] | [6] | [16] | [7] | [8] | [9] | [10] | [11] | [12] | [13] | [14]

CCCN(CCc1cccs1)[C@H]1CCc2c(O)cccc2C1
inactive: [17] | [1] | [18] | [5] | [16] | [7] | [8] | [9] | [10] | [11] | [12] | [19]

CCC(C)(C)c1cc(O)c(C(C)(C)CC)cc1O
inactive: [17] | [1] | [18] | [5] | [15] | [7] | [9] | [12] | [20] | [19]
active: [8] 3.89 µM | [10] 24.3 µM | [11] 24.3 µM

CC(C)N=C(N)/N=C(\N)Nc1ccc(Cl)cc1
inactive: [17] | [2] | [4] | [15] | [16] | [7] | [8] | [9] | [10] | [12] | [20] | [13] | [14]
active: [1] 11.9 µM

c1cc(OCC2CO2)cc(OCC2CO2)c1 (stereo not given)
inactive: [17] | [2] | [3] | [5] | [15] | [7] | [8] | [9] | [10] | [12] | [14]
active: [11] 48.2 µM | [13] 48.6 µM

C/C=C/C=N/NC(=O)c1ccncc1
inactive: [17] | [1] | [3] | [5] | [6] | [7] | [8] | [9] | [10] | [11] | [12] | [13]

NC1(c2ccc(-c3nc4ccn5c(=O)[nH]nc5c4cc3-c3ccccc3)cc2)CCC1
inactive: [8] | [9]
active: [1] 15 µM | [3] 26.6 µM | [5] 33.5 µM | [7] 21.3 µM | [10] 29.8 µM | [11] 0.596 µM | [13] 21.3 µM

CCCCCCCCCCCCCCCC
inactive: [17] | [1] | [18] | [3] | [5] | [16] | [7] | [8] | [9] | [10] | [12] | [20] | [13] | [14]

O=S(=O)(O)CCCN1CCOCC1
inactive: [17] | [1] | [3] | [5] | [15] | [6] | [16] | [7] | [8] | [9] | [10] | [12] | [20] | [19] | [13] | [14]

c1cc2c3c(c1)ccc1cccc(c13)C2
active: [16] 56.1 µM
inactive: [17] | [1] | [18] | [5] | [15] | [8] | [9] | [10] | [11] | [12] | [14]

CCCCCCCC/C=C\CCCCCCCC(=O)NCc1ccc(O)c(OC)c1
inactive: [17] | [4] | [15] | [8] | [9] | [10] | [11] | [12] | [19] | [13] | [14]
active: [1] 18.8 µM | [2] 29.8 µM | [3] 29.8 µM | [6] 26.8 µM | [16] 33.5 µM | [7] 21.3 µM

CCN(CC)CCNc1ccc(CO)c2sc3ccccc3c(=O)c12
active: [1] 13.3 µM | [18] 23.7 µM | [3] 13.3 µM | [13] 6.01 µM
inactive: [17] | [4] | [15] | [8] | [9] | [10] | [12] | [20] | [14]

CC(=O)Oc1ccc(C2(c3ccc(OC(C)=O)cc3)C(=O)Nc3ccccc32)cc1
inactive: [17] | [1] | [18] | [3] | [5] | [6] | [16] | [7] | [8] | [9] | [10] | [11] | [13] | [14]

CN(C)c1ccc(N=Nc2ccccc2C(=O)O)cc1
active: [10] 13.7 µM | [11] 12.2 µM
inactive: [17] | [5] | [15] | [16] | [7] | [8] | [9] | [14]

CNC(=S)NN
active: [1] 11 µM | [6] 17.4 µM | [16] 5.49 µM | [11] 27.3 µM
inactive: [3] | [8] | [9] | [10] | [12] | [14]
